Molecules are shown by their SMILES. About 83,000 compounds went through this panel and 20% of them were active in at least one assay; those are over-represented in the sample as a whole.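 A percent growth of 40 corresponds to 60% growth inhibition; 0 means no net growth; -100 means all cells died. Active threshold: below 10.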 Unmarked numbers belong to inactive results. The source made the active and inactive calls.

One experiment relates to CCRF-CEM leukemia. The experiment is described as follows: NCI-60 one-dose screen, 48 h (100 = growth as untreated, 0 = no growth, -100 = all killed). To be noted: 10 µM unless noted.
Consider `O=S(=O)(Nc1cc(Cl)cc(Cl)c1)c1ccc(-c2cnc(C3CC3)o2)cc1`, for which the growth is 17.2%.
On to `CC(=O)Nc1ccc(NC(=O)Nc2cccc(-c3nc(-c4ccc(NC(=O)c5cccnc5)cc4Cl)no3)c2)cc1C(F)(F)F`, for which the growth was -14.5% (active).
Still for that read-out and setting: the figure for `O=C(Nc1cccc(-c2nc(-c3ccc(NC(=O)c4cccs4)cc3Cl)no2)c1)Nc1ccc(NC(=O)C2CC2)c(C(F)(F)F)c1` is 6.43% (active); for `CN1C(=O)N(C)C2Nn3c(s/c(=C\c4ccccn4)c3=O)=NC21` (centres undefined) it is 102%.

In a further experiment the test system is MOLT-4 leukemia. The experiment is described as above. To be noted: 10 µM unless noted.
`CCC(=O)Nc1ccc(-c2nc(-c3cccc(O)c3)c(-c3ccnc(Br)c3)[nH]2)cc1`: the growth is 39.9%.
As to `NC(=O)c1c(NC(=O)c2cccc(OC(F)(F)F)c2)sc2c1CCC(=O)C2`, the growth was 44.4%.
`COc1cc(C2=NN(C(C)=O)C(c3ccc(N4CCOCC4)cc3)C2)cc(OC)c1OC` (centres undefined): the growth was 106%.
With `CCC(=O)Nc1cc(Nc2cc(NC3CC3)n3ncc(C#N)c3n2)ccc1C`, the growth is 40.1%.
As for `O=C(CSc1ccc(-c2nc3ccccc3[nH]2)cn1)N1CCN(c2ccccc2F)CC1`, the growth was 14.6%.
For `NCCN1CCN(c2nc(-c3ccccc3)nc3nc(-c4ccccc4)oc23)CC1`, the growth was -0.256% (active).
The same measure, in the same setting: the figure for `CCN(CC)Cc1c(-c2cccc(OC(F)(F)F)c2)[nH]c2ccc(N3CCCC3)cc2c1=O` is 69.4%; for `C#C[C@]1(O)CC[C@H]2[C@@H]3CC=C4c5sc(-c6ccc(OC)cc6)nc5CC[C@]4(C)[C@H]3CC[C@@]21C` it is 7.24% (active); for `C#C[C@]1(O)CC[C@H]2[C@@H]3CC=C4c5sc(Nc6cc(OC)ccc6OC)nc5CC[C@]4(C)[C@H]3CC[C@@]21C` it is -5.93% (active).
Turning to `O=C(Nc1cccc(-c2nc(-c3ccc(NC(=O)c4cccnc4)cc3Cl)no2)c1)Nc1ccc(NC(=O)C2CC2)c(C(F)(F)F)c1`, the growth is -39.7% (active).
On the same count and under the same terms, for `O=C(Nc1ccc(-c2nc(-c3cccc(O)c3)c(-c3ccnc(Br)c3)[nH]2)cc1)c1ccccc1` the value was -15.8% (active).
For the compound `COc1ccccc1N1CCN(C2=NN=C(c3cccc(Cl)c3)c3ccccc3C2)CC1`, the growth is 17.6%.
Same read-out and setting: for `O=C(NNc1nc2cc(F)c(F)cc2n2cccc12)c1ncccn1` the value was 16.6%; for `O=C(CN1C(=O)CSC1=O)Nc1ccc(C(=O)/C=C/c2cc3ccccc3nc2Cl)cc1`, 36.4%; for `O=C(C[n+]1ccnc2ccccc21)c1ccc(O)c(O)c1`, 11.6%.
Consider `Cn1ccnc1C(=O)/C=C/c1ccc(C(=O)Nc2ccc(NC(=O)CCNC(=O)c3csc(Br)n3)cc2)cc1`, for which the growth is 70.3%.
On the same count and under the same terms, the figure for `COc1ccc(Oc2ccc(C3CC(c4cc(OC)c(OC)c(OC)c4)=NN3C(C)=O)cc2)cc1` (centres undefined) is 14.2%; for `O=C1/C(=C/c2ccccc2[N+](=O)[O-])Oc2ccc(O)cc21` it is 6.41% (active).
With `O=c1c2ccccc2nc(COc2ccccc2)n1/N=C/C=C/c1ccccc1`, the growth is 97.1%.
On the same count and under the same terms, the figure for `C#C[C@]1(O)CC[C@H]2[C@@H]3CC=C4c5sc(C6CC6)nc5CC[C@]4(C)[C@H]3CC[C@@]21C` is 46.8%; for `Cc1ccc(S(=O)(=O)N/N=C/c2cn(-c3ccc(F)cc3)nc2-c2ccc(S(C)(=O)=O)cc2)cc1` it is 106%; for `C#C[C@]1(O)CC[C@H]2[C@@H]3CC=C4c5sc(-c6ccccn6)nc5CC[C@]4(C)[C@H]3CC[C@@]21C` it is 21.7%.
Still for that read-out and setting: the figure for `CCOC(=O)c1c(NC(=O)c2cccc(C(F)(F)F)c2)sc2c(CN3CCN(C)CC3)c(O)ccc12` is -27.8% (active).
On the same count and under the same terms, the figure for `CCOC(=O)Nc1ccc(-c2nc(-c3cccc(O)c3)c(-c3ccnc(Br)c3)[nH]2)cc1` is 2.17% (active); for `COc1ccc(NS(=O)(=O)c2ccc(-c3cnc(C4CC4)o3)cc2)cc1Cl` it is 32.4%.
Take `O=S(=O)(Nc1ccc(I)c(Cl)c1)c1ccc(-c2cnc(C3CC3)o2)cc1`: the growth is 29.2%.
With `O=S(=O)(Nc1ccc2c(c1)OC(F)(F)O2)c1ccc(-c2cnc(C3CC3)o2)cc1`, the growth was 30.3%.
On the same count and under the same terms, for `O=C(CN1CCN(c2cc(=O)n(-c3ccccc3)c3ccccc23)CC1)Nc1ccc([N+](=O)[O-])cc1` the value was 90%; for `CN(c1ccc(Cl)cc1)S(=O)(=O)c1ccc(-c2cnc(C3CC3)o2)cc1`, 16.8%; for `O=C(/C=C/c1cn(-c2ccccc2)nc1-c1ccc(Cl)cc1)c1cc2ccccc2oc1=O`, 55.3%.

The values are drawn from PubChem BioAssay (NCI).
